Screen size: about 300,000 compounds; about 3,700 (1.2%) were called active. Inconclusive results (about 20%) are left out. Calls follow the shape of the full dose curve; tested in HEK293 cells. Shown is part of a subset that was picked to be rich in actives. Where a call stands in place of a potency, no number is given.
Assay: qHTS for Inhibitors of binding or entry into cells for Lassa Virus; also: nearly all actives have a fitted effect of over 50% in size
Conditions: Lassa virus pseudotype entry inhibition, cell reporter; series mostly up to 37.9 µM
Potency is read from the fitted curve at half-maximal effect.

| SMILES | Potency |
| --- | --- |
| COc1ccc2c(CNCCc3ccccc3C)c(C(=O)O)n(Cc3ccccc3C)c2c1 | inactive |
| CCOc1ccc2[nH]c(=O)c(CN(CCCO)S(=O)(=O)c3ccc(F)cc3)cc2c1 | inactive |
| COC(=O)Nc1nc2ccc(Oc3ccc(NC(=O)Nc4cccc(Cl)c4)cc3)cc2[nH]1 | 6.28 µM (active) |
| COc1ccc(/C=C2/CCCc3ccccc3C2=O)cc1 | inactive |
| CN(CC(=O)NCC(c1ccccc1)N1CCCC1)S(=O)(=O)c1ccc(Cl)cc1 (stereo unspecified) | inactive |
| COc1cccc(N(C(=O)c2snc(C(N)=O)c2N)C(C(=O)NCC2CCCO2)c2c[nH]c3ccccc23)c1 (stereo unspecified) | 5.62 µM (active) |
| COc1ccc(NC(=O)Nc2ccc3nsnc3c2)cc1 | inactive |
| Cc1ccc(S(=O)(=O)N(CC(=O)N2CCc3ccccc3C2)c2cccc(Cl)c2)cc1 | 14.1 µM (active) |
| O=C1CC(c2ccccc2)C(c2ccccc2)=NN1 (stereo unspecified) | inactive |
| O=C(NNC(=O)c1ccc(-c2ccccc2)cc1)Nc1ccccc1 | inactive |
| CCN(CC)S(=O)(=O)c1ccc(N2CCOCC2)c(NC(=O)C2CSC3(C)CCC(=O)N23)c1 (stereo unspecified) | inactive |
| Cc1ccsc1C(=O)OCC(=O)c1cc(C)n(CC2CCCO2)c1C (stereo unspecified) | 2.59 µM (active) |
| COCCn1cnnc1SCC(=O)Nc1cccc(S(=O)(=O)N2CCCCC2)c1 | inactive |
| Cc1cc(C)cc(NC(=S)NCc2ccc(F)cc2)c1 | inactive |
| COc1ccc(C(CCN(Cc2ccc(OC)c(OC)c2)C(=O)CCl)c2ccccc2)cc1 (stereo unspecified) | 10 µM (active) |
| Cc1cccc(C(=O)Nc2nnc(Cc3c[nH]c4ccccc34)s2)c1 | inactive |
| CCOC(=O)CC1C(=O)NCCN1c1nc2c(C)cccn2c(=O)c1/C=C1\SC(=S)N(C(C)CC)C1=O (stereo unspecified) | 6.31 µM (active) |
| O=C(O)C(=Cc1ccccc1[N+](=O)[O-])c1ccccc1 | inactive |
| CCC1(C)Cc2c(sc3nc4n(c(=O)c23)CCCS4)CO1 (stereo unspecified) | inactive |
| CC1CN/C(=C\C(=O)c2ccc(Br)cc2)C(=O)N1 (stereo unspecified) | 8.2 µM (active) |
| COCCNc1cc(-c2ccccc2)nc2cc(-c3cccc(F)c3)nn12 | inactive |
| CCN1CCC2(CC1)N=C(c1ccc(F)cc1)C(=S)N2C(=O)c1ccc(C)cc1 | 8.91 µM (active) |
| CCOc1ccc(NC(=O)c2ncoc2-c2ccco2)cc1 | inactive |
| O=[N+]([O-])c1cc(Br)c(O)c(/C=N/Nc2nc3ccccc3s2)c1 | inactive |
| COC(=O)c1ccc(OC(=O)c2cnccn2)cc1 | inactive |
| O=C(NCC(c1ccco1)S(=O)(=O)c1cccs1)c1ccc(F)cc1 (stereo unspecified) | inactive |

| SMILES | Potency |
| --- | --- |
| Cc1c[n+]([O-])ccc1[N+](=O)[O-] | inactive |
| COC(=O)Cc1c(-c2[nH]c3ccccc3c2CC(=O)OC)[nH]c2ccccc12 | inactive |
| CS(=O)(=O)c1ccc(-c2nnc(NC(=O)c3ccc4c(c3)OCCO4)o2)cc1 | inactive |
| CCOc1ccc(-c2cc(C(=O)N/N=C/c3ccc(O)cc3)c3ccccc3n2)cc1 | 1.41 µM (active) |
| O=C(/C=C\NCC(=O)c1ccccc1)c1ccccc1 | inactive |
| Cn1cccc1C(=O)OCC(=O)c1ccc(Br)s1 | inactive |
| O=C(CSc1nnc(COc2ccc(Cl)cc2)n1Cc1ccco1)N1CCNC1=O | inactive |
| COc1ccc(-c2nc3sc(CCNC(=O)C(C)(C)C)c(C)n3n2)cc1 | inactive |
| O=C(O)C1C2C=CC(O2)C1C(=O)Nc1ccccn1 (stereo unspecified) | inactive |
| CN(C)CCNC(=O)c1[nH]nc2c1CCc1ccccc1-2 | inactive |
| O=C(Nc1ccc(N2CCOCC2)cc1)c1ccc2c(c1)OCO2 | inactive |
| CSCCC(NS(=O)(=O)c1ccc(C)cc1)C(=O)N(C)CC(=O)Nc1ccccc1Br (stereo unspecified) | inactive |
| COc1ccccc1-c1n[nH]c2c1[C@H](C)CC[C@H]2C(C)C | inactive |
| C=CCN1C(=O)N(Cc2ccccc2)c2ccccc2S1(=O)=O | inactive |
| COc1ccc(CCN(C)CCN2C(=O)c3ccccc3C2=O)cc1OC | inactive |
| COc1cccc(/C=N/Nc2ncc(C(F)(F)F)cc2Cl)c1O | 7.94 µM (active) |
| CCN(c1ccccc1)S(=O)(=O)c1cccc(C(=O)O)c1 | inactive |
| O=C(CSc1ncnc2sccc12)N1CCN(C(=O)c2cccs2)CC1 | inactive |
| Cc1ccc2nc(CNC(=O)c3ccccc3)[nH]c2c1 | inactive |
| Cc1cc(C)c(C=NNc2nc3c([nH]2)c(=O)n(C)c(=O)n3C)c(C)c1 | inactive |
| Cc1ccc(N(CC(=O)NC2CCCCC2)C(=O)CCCC(=O)Nc2ccccn2)c(C)c1 | inactive |
| CCOC(=O)CN1C(C(=O)c2ccccc2)=C(OC(=O)C(C)(C)C)c2ccccc2S1(=O)=O | inactive |
| O=C(c1ccc(N2CCOCC2)c([N+](=O)[O-])c1)N1CCN(c2ccccc2F)CC1 | inactive |
| CC/C(=C\c1ccc(Cl)cc1)c1ccncc1 | inactive |
| NC(=O)Cc1nc2scc(-c3ccc(Cl)cc3)c2c(=O)[nH]1 | inactive |
